Data published in PubChem BioAssay (NCI).
About 83,000 compounds went through this panel and 20% of them were active in at least one assay; those are over-represented in the sample as a whole.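 Each cell line was grown in a 96-well plate and treated with one concentration of compound for 48 hours. Values below 10 were considered active.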 Activity calls are given as the source filed them.

Assays:
Test in all cases: NCI-60 one-dose screen, 48 h (100 = growth as untreated, 0 = no growth, -100 = all killed)
Conditions in all cases: 10 µM unless noted
SR leukemia = tested on: SR leukemia
RPMI-8226 leukemia = tested on: RPMI-8226 leukemia
OVCAR-8 ovarian = tested on: OVCAR-8 ovarian
OVCAR-5 ovarian = tested on: OVCAR-5 ovarian
OVCAR-4 ovarian = tested on: OVCAR-4 ovarian
SK-OV-3 ovarian = tested on: SK-OV-3 ovarian
IGROV1 ovarian = tested on: IGROV1 ovarian
OVCAR-3 ovarian = tested on: OVCAR-3 ovarian
HS 578T breast = tested on: HS 578T breast
NCI/ADR-RES ovarian = tested on: NCI/ADR-RES ovarian

Measured: growth

COc1ccc(C2CC(n3ccnc3)c3cc(OC)c(OC)c(OC)c32)cc1O (stereo not given)
inactive: SR leukemia 35.4% | RPMI-8226 leukemia 94.6% | OVCAR-8 ovarian 89.2% | OVCAR-5 ovarian 107% | OVCAR-4 ovarian 100% | SK-OV-3 ovarian 86.3% | IGROV1 ovarian 82.4% | OVCAR-3 ovarian 57.1% | HS 578T breast 85.4% | NCI/ADR-RES ovarian 93.9%

Cc1ccc(S(=O)(=O)N2CCCN(c3nc(-c4ccccc4)nc4nc(-c5ccccc5)oc34)CC2)cc1
inactive: SR leukemia 92.2% | RPMI-8226 leukemia 89.6% | OVCAR-8 ovarian 95.4% | OVCAR-5 ovarian 105% | OVCAR-4 ovarian 103% | SK-OV-3 ovarian 107% | IGROV1 ovarian 90.2% | OVCAR-3 ovarian 114% | HS 578T breast 103% | NCI/ADR-RES ovarian 102%

CCN(CC)CCOc1ccc(C(=O)/C=C\c2ccc(Cl)cc2Cl)cc1
inactive: OVCAR-8 ovarian 53.3% | OVCAR-5 ovarian 68% | OVCAR-4 ovarian 52.6% | SK-OV-3 ovarian 43.2% | IGROV1 ovarian 32.2% | HS 578T breast 66.2% | NCI/ADR-RES ovarian 49.9%
active: SR leukemia -15.4% | RPMI-8226 leukemia -23.9% | OVCAR-3 ovarian 9.56%

COc1ccc(C/C(C)=C(\c2ccc(Cl)cc2)c2ccc(OCCN3CCCC3)cc2)cc1
inactive: RPMI-8226 leukemia 13.9% | OVCAR-8 ovarian 91.1% | OVCAR-5 ovarian 68.9% | OVCAR-4 ovarian 97.7% | SK-OV-3 ovarian 101% | IGROV1 ovarian 69% | OVCAR-3 ovarian 93.1% | HS 578T breast 70.4% | NCI/ADR-RES ovarian 87.8%
active: SR leukemia -14.2%

CCOc1ncc([N+](=O)[O-])c(OCC)n1
inactive: SR leukemia 93.7% | RPMI-8226 leukemia 84.8% | OVCAR-8 ovarian 105% | OVCAR-5 ovarian 101% | OVCAR-4 ovarian 113% | SK-OV-3 ovarian 97% | IGROV1 ovarian 107% | OVCAR-3 ovarian 124% | HS 578T breast 121% | NCI/ADR-RES ovarian 99.5%

C=C(c1ccc(C(=O)O)c(F)c1)c1cc2c(cc1C)C(C)(C)CCC2(C)C
inactive: SR leukemia 86.8% | RPMI-8226 leukemia 43.1% | OVCAR-8 ovarian 90.8% | OVCAR-5 ovarian 101% | OVCAR-4 ovarian 80.9% | SK-OV-3 ovarian 84.8% | IGROV1 ovarian 98% | OVCAR-3 ovarian 90.8% | HS 578T breast 59.6% | NCI/ADR-RES ovarian 79.5%

C#COc1cccc(Nc2ncnc3cc(NC(=O)[C@H](C)Cl)ccc23)c1
inactive: SR leukemia 92.6% [6.25 µM] | RPMI-8226 leukemia 100% [6.25 µM] | OVCAR-5 ovarian 25% [6.25 µM] | OVCAR-4 ovarian 56.6% [6.25 µM] | HS 578T breast 24.8% [6.25 µM] | NCI/ADR-RES ovarian 14.8% [6.25 µM]
active: OVCAR-8 ovarian 9.3% [6.25 µM] | SK-OV-3 ovarian 3.8% [6.25 µM] | IGROV1 ovarian 9.75% [6.25 µM] | OVCAR-3 ovarian 7.9% [6.25 µM]

CCOC(=O)c1c(C)nc2c(c1N)C(=O)C(=O)N2Cc1ccc(OC)cc1
inactive: SR leukemia 31% | RPMI-8226 leukemia 20.1% | OVCAR-8 ovarian 61.6% | OVCAR-5 ovarian 97.5% | OVCAR-4 ovarian 46.6% | SK-OV-3 ovarian 108% | IGROV1 ovarian 82.5% | OVCAR-3 ovarian 18.2% | HS 578T breast 79.2%
active: NCI/ADR-RES ovarian 8.45%

COc1ccc(C/C(C)=C(\c2ccc(O)cc2)c2ccc(OCCN3CCCCC3)cc2)cc1
inactive: SR leukemia 22.1% | RPMI-8226 leukemia 71.9% | OVCAR-8 ovarian 90.7% | OVCAR-5 ovarian 83.2% | OVCAR-4 ovarian 87.1% | SK-OV-3 ovarian 105% | IGROV1 ovarian 80.6% | OVCAR-3 ovarian 88.9% | HS 578T breast 86.8% | NCI/ADR-RES ovarian 90.5%

N#C/C(=C\c1ccc(-c2cccc(Cl)c2)o1)C(=O)Nc1ncc(Cc2ccc(Cl)cc2)s1
inactive: SR leukemia 29.9% | RPMI-8226 leukemia 81.1% | OVCAR-8 ovarian 40.4% | OVCAR-5 ovarian 47.1% | SK-OV-3 ovarian 78% | IGROV1 ovarian 30.5% | OVCAR-3 ovarian 11.3% | HS 578T breast 24.4% | NCI/ADR-RES ovarian 54.6%
active: OVCAR-4 ovarian -45.5%

CN(C)c1ccc([C@@H](C(=O)Nc2cccc([N+](=O)[O-])c2)N(C(=O)c2cc3ccccc3[nH]2)c2cccc([N+](=O)[O-])c2)cc1
inactive: SR leukemia 97% | RPMI-8226 leukemia 92.6% | OVCAR-8 ovarian 93.3% | OVCAR-5 ovarian 94.7% | OVCAR-4 ovarian 99.4% | SK-OV-3 ovarian 103% | IGROV1 ovarian 103% | OVCAR-3 ovarian 111% | HS 578T breast 93.5% | NCI/ADR-RES ovarian 102%

CC[C@@H](C(=O)[C@@H](C)[C@@H](O)[C@H](C)[C@@H]1O[C@@H]([C@@H](CC)C(=O)ONC(=O)c2ccccc2O)CC[C@@H]1C)C1O[C@]2(C=CC(=O)[C@]3(CC[C@@](C)([C@H]4CC[C@](O)(CC)[C@H](C)O4)O3)O2)[C@H](C)C[C@@H]1C (stereo not given in full)
active: SR leukemia 1.64% | OVCAR-3 ovarian 5.93%
inactive: RPMI-8226 leukemia 24.6% | OVCAR-8 ovarian 54.9% | OVCAR-5 ovarian 47% | OVCAR-4 ovarian 53.3% | SK-OV-3 ovarian 120% | IGROV1 ovarian 58.8% | HS 578T breast 43.9% | NCI/ADR-RES ovarian 48.7%

CCn1cc(C(=O)N/N=C/c2cccc(F)c2)c(=O)c2cc(F)c(N3CCNC(C)C3)c(F)c21 (stereo not given)
active: SR leukemia -29.2% | RPMI-8226 leukemia -42.2% | OVCAR-8 ovarian -5.39% | OVCAR-3 ovarian -83.3%
inactive: OVCAR-5 ovarian 90.2% | OVCAR-4 ovarian 23.8% | SK-OV-3 ovarian 108% | IGROV1 ovarian 69.4% | HS 578T breast 81.3% | NCI/ADR-RES ovarian 78.3%

Cc1nc2sc(C(=O)Nc3cccc(Cl)c3C)c(N)c2cc1C(=O)/C=C/c1ccccc1
active: RPMI-8226 leukemia -37.2% | OVCAR-8 ovarian -12.5% | OVCAR-5 ovarian 8.98% | IGROV1 ovarian -11.8% | OVCAR-3 ovarian -76.6% | HS 578T breast 6.35% | NCI/ADR-RES ovarian -4.7%
inactive: SR leukemia 14.2% | OVCAR-4 ovarian 35.5% | SK-OV-3 ovarian 28.8%

O=c1oc2c(cc1-c1ccccc1)c[n+]([O-])c1ccccc21
inactive: SR leukemia 103% | RPMI-8226 leukemia 98.2% | OVCAR-8 ovarian 94.9% | OVCAR-5 ovarian 102% | OVCAR-4 ovarian 98.6% | SK-OV-3 ovarian 104% | IGROV1 ovarian 102% | OVCAR-3 ovarian 112% | HS 578T breast 99.9% | NCI/ADR-RES ovarian 109%

O=C(/C=C/C12c3ccccc3C(c3ccccc31)C1C(=O)NC(=O)C12)c1ccc(Cl)cc1Cl (stereo not given)
active: SR leukemia 2.74% | RPMI-8226 leukemia -22.3% | OVCAR-3 ovarian -29.3% | NCI/ADR-RES ovarian 5.85%
inactive: OVCAR-8 ovarian 11.1% | OVCAR-5 ovarian 37.6% | OVCAR-4 ovarian 42.9% | SK-OV-3 ovarian 49.9% | IGROV1 ovarian 23.4% | HS 578T breast 30.5%

COC(=O)[C@]1(C)CCC[C@]2(C)[C@H]3C[C@@H]4[C@H]5[C@@H]6CC/C(=N\OCC/C(N)=N/O)[C@H]5[C@@]3(CC[C@H]21)CC4(C(C)C)O6
active: SR leukemia 5.07%
inactive: RPMI-8226 leukemia 39.1% | OVCAR-8 ovarian 73.2% | OVCAR-5 ovarian 93.3% | OVCAR-4 ovarian 51.6% | SK-OV-3 ovarian 89.9% | IGROV1 ovarian 63.4% | OVCAR-3 ovarian 53.1% | HS 578T breast 66.3% | NCI/ADR-RES ovarian 32.1%

COc1ccc2c(c1)oc1c(C)c3c(c(C)c12)C(=O)N(CCOS(C)(=O)=O)C3=O
inactive: SR leukemia 65.8% | RPMI-8226 leukemia 94% | OVCAR-8 ovarian 103% | OVCAR-5 ovarian 91.6% | OVCAR-4 ovarian 100% | SK-OV-3 ovarian 120% | IGROV1 ovarian 88.4% | OVCAR-3 ovarian 118% | HS 578T breast 109% | NCI/ADR-RES ovarian 97.7%

CN(C)CCCn1c2c(c3ccncc3c1=O)C(=O)c1ccccc1-2
inactive: SK-OV-3 ovarian 34.8% | HS 578T breast 19.8%
active: SR leukemia -26% | RPMI-8226 leukemia -22.7% | OVCAR-8 ovarian 0.796% | OVCAR-5 ovarian 0.243% | OVCAR-4 ovarian -8.01% | IGROV1 ovarian 0.297% | OVCAR-3 ovarian -12.3% | NCI/ADR-RES ovarian -23.5%

O=c1cc(CP(=O)(O)O)c2cc(O)c(-c3ccccc3)cc2o1
inactive: SR leukemia 95.2% | RPMI-8226 leukemia 99.2% | OVCAR-8 ovarian 101% | OVCAR-5 ovarian 101% | OVCAR-4 ovarian 98.5% | SK-OV-3 ovarian 102% | IGROV1 ovarian 104% | OVCAR-3 ovarian 108% | HS 578T breast 101% | NCI/ADR-RES ovarian 102%

C#CCOc1cccc(Nc2ncnc3cc(NC(=O)CCl)ccc23)c1
active: SR leukemia -47.7% | RPMI-8226 leukemia -43.9% | OVCAR-8 ovarian -30.2% | OVCAR-5 ovarian -73% | OVCAR-4 ovarian -41% | SK-OV-3 ovarian -55.8% | IGROV1 ovarian -64.6% | OVCAR-3 ovarian -76.7% | HS 578T breast -1.12% | NCI/ADR-RES ovarian -21.9%

c1cc(OCCN2CCCC2)ccc1CNc1ccc2nc(CCC3CCCCC3)[nH]c2c1
active: SR leukemia 7.84% | RPMI-8226 leukemia -8.82%
inactive: OVCAR-8 ovarian 43% | OVCAR-5 ovarian 67.5% | OVCAR-4 ovarian 56.7% | SK-OV-3 ovarian 99.3% | IGROV1 ovarian 46.3% | OVCAR-3 ovarian 49.6% | HS 578T breast 44.1% | NCI/ADR-RES ovarian 85%

CC(=O)O[C@H]1CC[C@]2(C)[C@H]3CC=C4[C@@H]5CC(C)(C)CC[C@]5(C(=O)N5CCN(CCC#N)CC5)CC[C@@]4(C)[C@]3(C)CC[C@H]2C1(C)C
active: OVCAR-4 ovarian -44.1% | OVCAR-3 ovarian -9.23%
inactive: SR leukemia 13.7% | RPMI-8226 leukemia 13.3% | OVCAR-8 ovarian 29.6% | OVCAR-5 ovarian 70.6% | SK-OV-3 ovarian 60.6% | IGROV1 ovarian 39.1% | HS 578T breast 61.2% | NCI/ADR-RES ovarian 48.8%

CC1=Nc2cnc(Nc3ccc(N4CCCCC4)cc3)nc2Nc2ccccc21
inactive: SR leukemia 34% | RPMI-8226 leukemia 34.3% | OVCAR-8 ovarian 77.2% | OVCAR-5 ovarian 82.7% | OVCAR-4 ovarian 52.2% | SK-OV-3 ovarian 104% | IGROV1 ovarian 63.3% | OVCAR-3 ovarian 94.9% | HS 578T breast 84.5% | NCI/ADR-RES ovarian 62.6%

C=CCN=c1sc(-c2ccc3ccccc3c2)cn1NC(=O)c1cc2ccc1CCc1ccc(cc1)CC2
inactive: SR leukemia 39.1% | RPMI-8226 leukemia 25.8% | OVCAR-8 ovarian 65.5% | OVCAR-5 ovarian 103% | OVCAR-4 ovarian 33.5% | SK-OV-3 ovarian 82.1% | IGROV1 ovarian 81.3% | OVCAR-3 ovarian 53.2% | HS 578T breast 58.7% | NCI/ADR-RES ovarian 67.2%

O=C(/C=C/c1cn(-c2ccccc2)nc1-c1ccccc1)CCC(=O)NO
inactive: SR leukemia 82.3% | RPMI-8226 leukemia 99.3% | OVCAR-8 ovarian 97.2% | OVCAR-5 ovarian 118% | OVCAR-4 ovarian 112% | SK-OV-3 ovarian 98.8% | IGROV1 ovarian 104% | OVCAR-3 ovarian 99% | HS 578T breast 95.3% | NCI/ADR-RES ovarian 101%
